About 79,000 compounds went through this panel and 15% of them were active in at least one assay; those are over-represented in the sample as a whole. Unmarked numbers belong to inactive results. Calls of active or inactive are those of the source. No stated cut-off is given here; in the data, active means growth inhibition above about 70%; inactive means the rest.
Key:
[1] = NCI Yeast Anticancer Drug Screen. Data for the rad50 strain (AID 155);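 further: 0% = growth of vehicle-only cultures of the same strain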; conditions: S. cerevisiae rad50 strain growth inhibition, stronger effect = higher value
Summary of the method: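 Growth of the mutant yeast was measured after compound exposure and referenced to vehicle-treated cultures.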

[2] = NCI Yeast Anticancer Drug Screen. Data for the mec2-1 strain (AID 157); conditions: S. cerevisiae mec2-1 strain, stronger effect = higher value
Summary of the method: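 Vehicle-treated cultures served as reference for growth inhibition of compound-exposed mec2-1 yeast.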

[3] = NCI Yeast Anticancer Drug Screen. Data for the sgs1 mgt1 strain (AID 161);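 further: 0% = growth of cultures given vehicle only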; conditions: S. cerevisiae sgs1 mgt1 strain, stronger effect = higher value
Summary of the method: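 Inhibition of yeast growth, normalised to vehicle-treated controls, is reported for a strain bearing genetic alterations in DNA damage repair.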

[4] = NCI Yeast Anticancer Drug Screen. Data for the cln2 rad14 strain (AID 165);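 further: 0% = growth equal to vehicle treated cultures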; conditions: S. cerevisiae cln2 rad14 strain, stronger effect = higher value
Summary of the method: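 Each compound was tested on cln2 rad14 yeast. Inhibition of growth was calculated against vehicle-exposed controls.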

[5] = NCI Yeast Anticancer Drug Screen. Data for the bub3 strain (AID 167); conditions: S. cerevisiae bub3 mutant strain, stronger effect = higher value
Summary of the method: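 Whole-cell yeast assay. The mutant strain was incubated with compounds, and growth inhibition was determined by comparison with vehicle-treated cells.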

[6] = NCI Yeast Anticancer Drug Screen. Data for the mlh1 rad18 strain (AID 175); conditions: S. cerevisiae mlh1 rad18 strain growth inhibition, stronger effect = higher value
Summary of the method: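 Vehicle-treated cultures served as the reference for growth inhibition in a yeast strain carrying DNA damage repair alterations exposed to each compound.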

[7] = at 5.0 µM (retest, dose inferred, filed as 0.5)
[8] = at 50.0 µM (retest, dose inferred, filed as 5.0)

| SMILES | growth inhibition [1, 7] [%] | growth inhibition [1, 8] | growth inhibition ([1]; at 50.0 µM) | growth inhibition [2, 7] | growth inhibition [2, 8] | growth inhibition ([2]; at 50.0 µM) | growth inhibition [3, 7] | growth inhibition [3, 8] | growth inhibition ([3]; at 50.0 µM) | growth inhibition [4, 7] [%] | growth inhibition [4, 8] | growth inhibition ([4]; at 50.0 µM) | growth inhibition [5, 7] [%] | growth inhibition [5, 8] | growth inhibition ([5]; at 50.0 µM) | growth inhibition [6, 7] | growth inhibition [6, 8] | growth inhibition ([6]; at 50.0 µM) |
| --- | --- | --- | --- | --- | --- | --- | --- | --- | --- | --- | --- | --- | --- | --- | --- | --- | --- | --- |
| CCC(=O)Oc1c(Br)c(Br)c(Br)c(Br)c1Br | 8 | 56% | 29% | 17% | 62% | 6% | 7% | 50% | 8.45% | 21 | 68% | 25.8% | 56 | 86% (active) | 92% (active) | 35% | 84% (active) | 19.5% |
| COc1ccc(C(=O)C(c2ccc(OC)cc2)C2(O)C(=O)Nc3c(C)cc(Cl)cc32)cc1 (configuration not stated) | 21 | 21% | -25.1% | -15% | -15% | 89% (active) | -9% | -9% | 87.8% (active) | 3 | 3% | 69.7% | -3 | -3% | 89.8% (active) | -2% | -2% | 38.7% |
| CC(=O)NC1=C(Sc2ccc(C)cc2)C(=O)c2ccccc2C1=O | 63 | 98% (active) | 54.4% | 96% (active) | 99% (active) | 10.1% | 72% (active) | 95% (active) | 29.8% | 35 | 97% (active) | -32.6% | 67 | 98% (active) | 42% | 99% (active) | 99% (active) | 23.1% |
| CCOCCOC(=O)c1cc([N+](=O)[O-])cc([N+](=O)[O-])c1 | -4 | 94% (active) | 60.2% | -5% | 98% (active) | 66.3% | -3% | 93% (active) | 53.8% | -3 | 41% | -1.5% | -8 | 94% (active) | 91.7% (active) | 2% | 98% (active) | 95.9% (active) |
| Cc1cc(C(O)(C(F)(F)F)C(F)(F)F)cc(C(O)(C(F)(F)F)C(F)(F)F)c1 | -1 | 99% (active) | 97.2% (active) | 12% | 99% (active) | 98.3% (active) | -6% | 99% (active) | 52.8% | -4 | 99% (active) | 95.7% (active) | 6 | 98% (active) | 96% (active) | 1% | 99% (active) | 97.8% (active) |
| Cc1cc([N+](=O)[O-])cc(C)c1OC(=O)Nc1c(Cl)cccc1Cl | 37 | 37% | 31.6% | 30% | 45% | 22.1% | 46% | 71% (active) | 55.4% | 32 | 36% | 22.1% | 24 | 68% | 23.1% | 48% | 56% | 24.1% |
| CNC(=O)OCC1=CC(=O)C(OC)=C(OC)C1=O | -15 | -8% | 4.5% | -12% | -14% | 11.9% | -10% | -2% | 28.4% | -6 | -5% | 9.55% | -9 | -6% | -20.6% | -8% | -5% | 8.95% |
| Clc1ccc([O][In]([O]c2ccc(Cl)cn2)[O]c2ccc(Cl)cn2)nc1 | 1 | 1% | 68.2% | 8% | 8% | 72% (active) | -1% | -1% | 56% | -4 | -4% | 38.9% | -26 | -26% | 48.2% | -5% | -5% | 53.8% |
| CC(=O)OCc1c2ccccc2c(C)c2c1cc(F)c1ccccc12 | 35 | 87% (active) | 98.2% (active) | 25% | 89% (active) | 98.8% (active) | 52% | 90% (active) | 98.1% (active) | 14 | 85% (active) | 98.2% (active) | 15 | 86% (active) | 98.5% (active) | 40% | 88% (active) | 98.2% (active) |
